Measured values taken from PubChem BioAssay.
A number with no mark means an inactive call. For part of these data: Results with a measured potency or affinity are listed apart. Calls of active or inactive are those of the source. Unless noted, no rule for the calls is given here.

Assays:
[1] = antimalarial activity against Dd2 strain (AID 2302;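 active = growth inhibition above 50% at the single 2 µM test dose, taken to imply half-maximal potency below 2 µM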;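 also: 0% = DMSO untreated growth and 100% = chloroquine plus artemisinin killed control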); conditions: P. falciparum Dd2 in RBCs, LDH growth readout, 72 h; at 2 µM; hits give high values
[2] = human hepatoma cell viability loss – ATP luminescence, cytotoxicity control for P. falciparum antimalarial project, primary screen (AID 2303;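 active = inhibition above 50%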;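 also: 0% = DMSO wells and 100% = digitonin-killed cells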); conditions: HepG2 viability, 24-48 h, at 10 µM, hits give high values
[3] = molecular target: L-lactate dehydrogenase (Plasmodium falciparum (isolate CDC / Honduras)) (UniProt Q27743); assay: PfLDH activity inhibition – cell lysate, 3D7 strain, counter-screen for P. falciparum growth inhibition project (AID 2304);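 also: 0% = vehicle and 100% = reference inhibitor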; conditions: P. falciparum 3D7 crude extract, LDH APAD/NBT absorbance; at 2 µM; hits give high values
Chain of L-lactate dehydrogenase (Plasmodium falciparum (isolate CDC / Honduras)) (Q27743 whole entry, looked up): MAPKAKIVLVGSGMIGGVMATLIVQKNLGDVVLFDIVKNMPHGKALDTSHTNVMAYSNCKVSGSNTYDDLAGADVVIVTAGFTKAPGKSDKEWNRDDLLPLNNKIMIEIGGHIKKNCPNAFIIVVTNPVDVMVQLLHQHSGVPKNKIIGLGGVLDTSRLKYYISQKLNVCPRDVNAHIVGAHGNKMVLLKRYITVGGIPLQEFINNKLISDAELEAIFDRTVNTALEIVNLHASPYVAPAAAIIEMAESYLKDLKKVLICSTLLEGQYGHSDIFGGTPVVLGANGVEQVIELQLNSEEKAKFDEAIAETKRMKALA

[4] = inhibition of 3D7 malaria parasite growth – strain 3D7 (AID 2306);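 also: 0% = DMSO wells and 100% = chloroquine plus artemisinin control wells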; conditions: P. falciparum 3D7 erythrocytic growth, LDH absorbance, 72 h; at 2 µM; hits give high values
[5] = molecular target: Calcium-dependent protein kinase 1 (Plasmodium falciparum (isolate 3D7)) (UniProt P62344); assay: PfCDPK1 kinase inhibitors, biochemical, TCAMS library (AID 1159585; cut-off not given, nearly all actives have IC50 up to about 0.98 µM;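 also: inhibitors leave more ATP so luminescence rises with inhibition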); conditions: recombinant PfCDPK1, Kinase-Glo ATP depletion luminescence
Chain of Calcium-dependent protein kinase 1 (Plasmodium falciparum (isolate 3D7)) (P62344 whole entry, looked up): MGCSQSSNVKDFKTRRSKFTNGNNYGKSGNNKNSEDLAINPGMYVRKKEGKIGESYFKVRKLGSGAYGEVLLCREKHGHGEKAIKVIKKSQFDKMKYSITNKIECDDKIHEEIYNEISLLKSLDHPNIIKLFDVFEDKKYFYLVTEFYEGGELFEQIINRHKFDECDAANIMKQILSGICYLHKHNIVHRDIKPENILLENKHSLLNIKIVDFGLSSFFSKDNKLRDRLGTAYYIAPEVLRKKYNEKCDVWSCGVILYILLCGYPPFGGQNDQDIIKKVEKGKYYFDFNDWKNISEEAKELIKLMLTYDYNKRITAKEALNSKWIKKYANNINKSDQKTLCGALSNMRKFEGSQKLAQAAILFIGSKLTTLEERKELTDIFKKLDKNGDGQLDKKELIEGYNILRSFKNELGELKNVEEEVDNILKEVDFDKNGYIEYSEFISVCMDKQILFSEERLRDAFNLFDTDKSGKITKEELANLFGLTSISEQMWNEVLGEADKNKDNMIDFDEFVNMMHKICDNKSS

[6] = molecular target: Plasmodium falciparum protein kinase 6 (PK6, PF3D7_1337100) (UniProt Q8IDW1); assay: PfPK6 kinase inhibitors, biochemical, TCAMS library (AID 1159586); conditions: recombinant PfPK6, Kinase-Glo ATP depletion luminescence
Chain of Plasmodium falciparum protein kinase 6 (PK6, PF3D7_1337100) (Q8IDW1 1-305): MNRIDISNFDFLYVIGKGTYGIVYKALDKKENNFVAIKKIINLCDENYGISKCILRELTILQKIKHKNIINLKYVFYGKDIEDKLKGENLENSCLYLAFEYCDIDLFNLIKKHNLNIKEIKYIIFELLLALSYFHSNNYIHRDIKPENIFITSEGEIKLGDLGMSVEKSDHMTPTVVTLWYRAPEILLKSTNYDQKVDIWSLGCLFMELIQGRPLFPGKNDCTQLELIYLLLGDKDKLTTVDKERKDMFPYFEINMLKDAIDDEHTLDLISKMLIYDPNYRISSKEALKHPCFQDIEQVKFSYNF

[7] = molecular target: Protein kinase 7 (PK7), Plasmodium falciparum 3D7 (PF3D7_0213400) (UniProt Q7YTF7); assay: inhibition of Plasmodium PK7 catalytic activity – biochemical, TCAMS antimalarial set, Kinase-Glo luminescence (AID 1159587); conditions: recombinant PfPK7, Kinase-Glo ATP depletion luminescence
Chain of Protein kinase 7 (PK7), Plasmodium falciparum 3D7 (PF3D7_0213400) (Q7YTF7 1-343): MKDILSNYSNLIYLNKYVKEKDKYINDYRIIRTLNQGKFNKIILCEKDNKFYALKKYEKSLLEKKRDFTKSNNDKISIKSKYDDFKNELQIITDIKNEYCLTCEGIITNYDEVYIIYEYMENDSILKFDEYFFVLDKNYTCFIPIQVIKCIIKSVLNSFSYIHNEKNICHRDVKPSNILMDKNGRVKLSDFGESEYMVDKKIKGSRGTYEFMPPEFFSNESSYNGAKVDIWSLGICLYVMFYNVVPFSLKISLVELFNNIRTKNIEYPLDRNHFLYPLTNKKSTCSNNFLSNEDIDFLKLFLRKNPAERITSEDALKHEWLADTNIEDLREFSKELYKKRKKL

[8] = molecular target: Calcium-dependent protein kinase 4 (Plasmodium falciparum (isolate 3D7)) (UniProt Q8IBS5); assay: PfCDPK4 kinase inhibitors, biochemical, TCAMS library (AID 1159588; cut-off not given, nearly all actives have IC50 up to about 0.91 µM); conditions: recombinant PfCDPK4, Kinase-Glo ATP depletion luminescence
Chain of Calcium-dependent protein kinase 4 (Plasmodium falciparum (isolate 3D7)) (Q8IBS5 whole entry, looked up): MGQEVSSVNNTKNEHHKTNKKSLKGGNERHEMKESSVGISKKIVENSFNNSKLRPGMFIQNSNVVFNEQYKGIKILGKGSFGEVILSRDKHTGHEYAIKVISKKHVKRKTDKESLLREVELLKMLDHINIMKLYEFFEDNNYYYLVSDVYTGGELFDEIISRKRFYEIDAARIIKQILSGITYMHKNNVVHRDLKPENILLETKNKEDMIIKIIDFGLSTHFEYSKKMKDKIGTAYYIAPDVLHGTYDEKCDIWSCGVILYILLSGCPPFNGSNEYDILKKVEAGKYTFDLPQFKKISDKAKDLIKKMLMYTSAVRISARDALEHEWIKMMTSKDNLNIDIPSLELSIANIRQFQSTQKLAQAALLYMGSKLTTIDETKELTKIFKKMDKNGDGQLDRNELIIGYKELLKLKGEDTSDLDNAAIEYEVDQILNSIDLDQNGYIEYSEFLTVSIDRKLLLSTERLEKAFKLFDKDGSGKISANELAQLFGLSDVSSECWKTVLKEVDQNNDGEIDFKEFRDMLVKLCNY

CC[C@H](N=C(Nc1ccc(-c2ccccc2)cc1)Nc1ccc(C#N)cc1O)c1ccccc1
growth inhibition [1]: 97% (active)
inhibition [2]: -6%
inhibition [3]: 4%
growth inhibition [4]: 99% (active)
outcome [5]: inactive
outcome [6]: inactive
outcome [7]: inactive
outcome [8]: inactive

CCCCCN=C(N)c1ccc(OCCCCCOc2ccc(C(N)=NCCCCC)cc2)cc1
growth inhibition [1]: 98% (active)
inhibition [2]: 3%
inhibition [3]: 6%
growth inhibition [4]: 99% (active)
outcome [5]: inactive
outcome [6]: inactive
outcome [7]: inactive
outcome [8]: inactive

C[C@@H]1CC[C@H](NC(=O)[C@H](CC2CCCC2)NC(=O)N2CCNCC2)C(=O)CN1S(=O)(=O)c1ccccn1
growth inhibition [1]: 19%
inhibition [2]: 5%
inhibition [3]: -2%
growth inhibition [4]: 84% (active)
outcome [5]: inactive
outcome [6]: inactive
outcome [7]: inactive
outcome [8]: inactive

O=C(c1ccc(-c2ccc(-c3nc4ccc(F)cc4[nH]3)cc2)cc1)N1CCCCC1CN1CCC(O)C1 (configuration not stated)
growth inhibition [1]: 100% (active)
inhibition [2]: 24%
inhibition [3]: -1%
growth inhibition [4]: 90% (active)
outcome [5]: inactive
outcome [6]: inactive
outcome [7]: inactive
outcome [8]: inactive

Cc1cc(N[C@@H](CC(C)C)C(=O)NCCOc2ccccc2)nc(NCCc2ccccc2)n1
growth inhibition [1]: 29%
inhibition [2]: 13%
inhibition [3]: -1%
growth inhibition [4]: 94% (active)
outcome [5]: inactive
outcome [6]: inactive
outcome [7]: inactive
outcome [8]: inactive

CCn1cc2c3c(cc(C(=O)N[C@@H](Cc4ccccc4)[C@H](O)CNCc4cccc(OC)c4)cc31)N(C)S(=O)(=O)CC2
growth inhibition [1]: 97% (active)
inhibition [2]: -12%
inhibition [3]: 0%
growth inhibition [4]: 99% (active)
outcome [5]: inactive
outcome [6]: inactive
outcome [7]: inactive
outcome [8]: inactive

NCc1ccc(CNCc2cccc(-c3ccc(-c4nc5ccc(C(F)(F)F)cc5[nH]4)cc3)c2)cc1
growth inhibition [1]: 90% (active)
inhibition [2]: 13%
inhibition [3]: -7%
growth inhibition [4]: 98% (active)
outcome [5]: inactive
outcome [6]: inactive
outcome [7]: inactive
outcome [8]: inactive

Oc1c(C(Nc2nc3ccccc3s2)c2ccc(OC(F)F)cc2)ccc2cccnc12 (configuration not stated)
growth inhibition [1]: 85% (active)
inhibition [2]: 62% (active)
inhibition [3]: 4%
growth inhibition [4]: 92% (active)
outcome [5]: inactive
outcome [6]: inactive
outcome [7]: inactive
outcome [8]: inactive

CCCCCCN1CCC(NCc2cccc(-n3ccnc3)c2)CC1
growth inhibition [1]: 101% (active)
inhibition [2]: 3%
inhibition [3]: 5%
growth inhibition [4]: 103% (active)
outcome [5]: inactive
outcome [6]: inactive
outcome [7]: inactive
outcome [8]: inactive

COc1ccc(N2CCN(CCCN3CCN(C(=O)c4ccc(/C=C/c5ccc(Cl)c(Cl)c5)cc4)CC3)CC2)c(OC)c1
growth inhibition [1]: 52% (active)
inhibition [2]: 47%
inhibition [3]: -3%
growth inhibition [4]: 93% (active)
outcome [5]: inactive
outcome [6]: inactive
outcome [7]: inactive
outcome [8]: inactive

O=C(/C=C/c1cccc(Cl)c1)N1CCC(C(O)CN2CCC3(CC2)CN(C(=O)/C=C/c2cccc(Cl)c2)c2ccccc23)CC1 (configuration not stated)
growth inhibition [1]: 38%
inhibition [2]: 34%
inhibition [3]: 0%
growth inhibition [4]: 91% (active)
outcome [5]: inactive
outcome [6]: inactive
outcome [7]: inactive
outcome [8]: inactive

C[C@H](Cc1ccc(OCCCCCCOc2ccc(C[C@@H](C)N[C@H](C)c3ccccc3)cc2)cc1)NC[C@H](O)c1cccc(Cl)c1
growth inhibition [1]: 98% (active)
inhibition [2]: 99% (active)
inhibition [3]: -4%
growth inhibition [4]: 99% (active)
outcome [5]: inactive
outcome [6]: inactive
outcome [7]: inactive
outcome [8]: inactive

Cc1ccc2nc(-c3cc(-c4ccc(OCc5ccccc5)cc4)cnc3N)[nH]c2c1
growth inhibition [1]: 87% (active)
inhibition [2]: 33%
inhibition [3]: 1%
growth inhibition [4]: 91% (active)
outcome [5]: inactive
outcome [6]: inactive
outcome [7]: inactive
outcome [8]: inactive

CCCN(Cc1nnc(-c2ccco2)o1)C(=O)C1CCCN(C(=O)c2ccc(Cl)cc2)C1 (configuration not stated)
growth inhibition [1]: 96% (active)
inhibition [2]: -3%
inhibition [3]: -1%
growth inhibition [4]: 96% (active)
outcome [5]: inactive
outcome [6]: inactive
outcome [7]: inactive
outcome [8]: inactive

Cc1ccc(OCCCON2C(N)=NC(N)=NC2(C)C)cc1C
growth inhibition [1]: 94% (active)
inhibition [2]: 57% (active)
inhibition [3]: 0%
growth inhibition [4]: 96% (active)
outcome [5]: inactive
outcome [6]: inactive
outcome [7]: inactive
outcome [8]: inactive

C(=Cc1nc2ccccc2s1)c1ccc2c(c1)OCCO2
growth inhibition [1]: 96% (active)
inhibition [2]: 13%
inhibition [3]: 1%
growth inhibition [4]: 98% (active)
outcome [5]: inactive
outcome [6]: inactive
outcome [7]: inactive
outcome [8]: inactive

CCCCCCOc1ccc(N2C(N)=NC(N)=NC2(C)C)cc1
growth inhibition [1]: 0%
inhibition [2]: 5%
inhibition [3]: 7%
growth inhibition [4]: 98% (active)
outcome [5]: inactive
outcome [6]: inactive
outcome [7]: inactive
outcome [8]: inactive

Cc1cc(=O)c(-c2ccc(Oc3cccc(OC(F)(F)F)c3)cc2)c(C)[nH]1
growth inhibition [1]: 96% (active)
inhibition [2]: 13%
inhibition [3]: -5%
growth inhibition [4]: 97% (active)
outcome [5]: inactive
outcome [6]: inactive
outcome [7]: inactive
outcome [8]: inactive

CN1CCCN(c2ccnc3cc4c(cc23)N(C(=O)c2ccc(Cl)cc2)CC4)CC1
growth inhibition [1]: 0%
inhibition [2]: 0%
inhibition [3]: 4%
growth inhibition [4]: 100% (active)
outcome [5]: inactive
outcome [6]: inactive
outcome [7]: inactive
outcome [8]: inactive

Cc1ccccc1Oc1nc2ccccc2nc1SCC(=O)NC(C)C
growth inhibition [1]: 55% (active)
inhibition [2]: -14%
inhibition [3]: -1%
growth inhibition [4]: 97% (active)
outcome [5]: inactive
outcome [6]: inactive
outcome [7]: inactive
outcome [8]: inactive

CCN(C)CCCn1c(N(C)C)nc2cc(-n3cnc4cc(-c5ccc(Cl)cc5)sc4c3=O)ccc21
growth inhibition [1]: 12%
inhibition [2]: 83% (active)
inhibition [3]: 5%
growth inhibition [4]: 80% (active)
outcome [5]: inactive
outcome [6]: inactive
outcome [7]: inactive
outcome [8]: inactive

CCOc1ccc(-c2nonc2NC(=O)c2ccccc2OC)cc1OCC
growth inhibition [1]: 99% (active)
inhibition [2]: 24%
inhibition [3]: -3%
growth inhibition [4]: 100% (active)
outcome [5]: inactive
outcome [6]: inactive
outcome [7]: inactive
outcome [8]: inactive

O=C(Nc1ccccc1)N1CCOC(CCN2CCC(F)(F)CC2)(c2ccc(Cl)c(Cl)c2)C1 (configuration not stated)
growth inhibition [1]: 100% (active)
inhibition [2]: 20%
inhibition [3]: 3%
growth inhibition [4]: 102% (active)
outcome [5]: inactive
outcome [6]: inactive
outcome [7]: inactive
outcome [8]: inactive

COc1ccc2nccc(NC(=O)C3(O)CCC(NCc4ccc5c(c4)NCCS5)CC3)c2n1 (configuration not stated)
growth inhibition [1]: 64% (active)
inhibition [2]: 1%
inhibition [3]: -1%
growth inhibition [4]: 93% (active)
outcome [5]: inactive
outcome [6]: inactive
outcome [7]: inactive
outcome [8]: inactive

NC(=O)c1cccc(C(=O)Nc2cccc(-c3ccc(-c4nc5ccccc5[nH]4)s3)c2)c1
growth inhibition [1]: 69% (active)
inhibition [2]: 37%
inhibition [3]: 1%
growth inhibition [4]: 95% (active)
outcome [5]: inactive
outcome [6]: inactive
outcome [7]: inactive
outcome [8]: inactive

CN(C)CCNC(=O)N1CCCN(c2ncnc3cc(-c4ccc(Cl)cc4)sc23)CC1
growth inhibition [1]: 21%
inhibition [2]: 41%
inhibition [3]: 4%
growth inhibition [4]: 98% (active)
outcome [5]: inactive
outcome [6]: inactive
outcome [7]: inactive
outcome [8]: inactive

Cc1noc(C)c1-c1ccc(C(=C2CCCCCC2)c2ccc(O)cc2)cc1
growth inhibition [1]: 96% (active)
inhibition [2]: -7%
inhibition [3]: 7%
growth inhibition [4]: 100% (active)
outcome [5]: inactive
outcome [6]: inactive
outcome [7]: inactive
outcome [8]: inactive

CC(C)Cn1c2ccccc2c2nc3nc(N)nc(N)c3nc21
growth inhibition [1]: -1%
inhibition [2]: 36%
inhibition [3]: -3%
growth inhibition [4]: 93% (active)
outcome [5]: inactive
outcome [6]: inactive
outcome [7]: inactive
outcome [8]: inactive

NC(=O)c1cccc(C(=O)Nc2cccc(-c3ccc(-c4nc5ccc(C(F)(F)F)cc5[nH]4)cc3)c2)c1
growth inhibition [1]: 78% (active)
inhibition [2]: 83% (active)
inhibition [3]: -1%
growth inhibition [4]: 100% (active)
outcome [5]: inactive
outcome [6]: inactive
outcome [7]: inactive
outcome [8]: inactive

CCN(CC)Cc1cc(Nc2c3ccc(Cl)cc3nc3cccc(OC)c23)ccc1O
growth inhibition [1]: 98% (active)
inhibition [2]: 8%
inhibition [3]: -3%
growth inhibition [4]: 101% (active)
outcome [5]: inactive
outcome [6]: inactive
outcome [7]: inactive
outcome [8]: inactive

Cc1cc(NC(=O)Nc2ccc(N(C)C)cc2)c2cc(Cl)ccc2n1
growth inhibition [1]: 50% (active)
inhibition [2]: -4%
inhibition [3]: 3%
growth inhibition [4]: 100% (active)
outcome [5]: inactive
outcome [6]: inactive
outcome [7]: inactive
outcome [8]: inactive

O=C(Nc1ccc(OC(F)(F)F)cc1)NC1CCN(c2ccnc3ccccc23)CC1
growth inhibition [1]: 40%
inhibition [2]: 40%
inhibition [3]: -7%
growth inhibition [4]: 101% (active)
outcome [5]: inactive
outcome [6]: inactive
outcome [7]: inactive
outcome [8]: inactive

C=CCc1ccccc1OCC(O)CN(C1CCCCC1)C1CCCCC1 (configuration not stated)
growth inhibition [1]: 84% (active)
inhibition [2]: 50% (active)
inhibition [3]: 1%
growth inhibition [4]: 93% (active)
outcome [5]: inactive
outcome [6]: inactive
outcome [7]: inactive
outcome [8]: inactive

CNCCCNCc1ccc(-c2ccc(F)c(Cl)c2)o1
growth inhibition [1]: 12%
inhibition [2]: 22%
inhibition [3]: 0%
growth inhibition [4]: 100% (active)
outcome [5]: inactive
outcome [6]: inactive
outcome [7]: inactive
outcome [8]: inactive

CC(=O)N(C)c1cccc(CNc2cc(C)nc(Nc3ccc(C)cc3)n2)c1
growth inhibition [1]: 21%
inhibition [2]: 8%
inhibition [3]: -9%
growth inhibition [4]: 97% (active)
outcome [5]: inactive
outcome [6]: inactive
outcome [7]: inactive
outcome [8]: inactive

O=c1cc(NCCCNCc2cccc3c2OC(F)(F)O3)[nH]c2ccccc12
growth inhibition [1]: 15%
inhibition [2]: 4%
inhibition [3]: 7%
growth inhibition [4]: 88% (active)
outcome [5]: inactive
outcome [6]: inactive
outcome [7]: inactive
outcome [8]: inactive

Nc1c(I)cc(C(=O)Nc2ccc3nc4c(c(N)c3c2)CCCC4)cc1I
growth inhibition [1]: 99% (active)
inhibition [2]: 40%
inhibition [3]: 2%
growth inhibition [4]: 100% (active)
outcome [5]: inactive
outcome [6]: inactive
outcome [7]: inactive
outcome [8]: inactive

COc1ccc2cc(C=NNc3nc4ccccc4[nH]3)c(Cl)nc2c1
growth inhibition [1]: 90% (active)
inhibition [2]: 2%
inhibition [3]: -2%
growth inhibition [4]: 100% (active)
outcome [5]: inactive
outcome [6]: inactive
outcome [7]: inactive
outcome [8]: inactive

COc1ccc(-c2cccc(NC(=O)c3cccc(Cl)c3)c2)cc1CN1CCC(O)CC1
growth inhibition [1]: 16%
inhibition [2]: 38%
inhibition [3]: 5%
growth inhibition [4]: 98% (active)
outcome [5]: inactive
outcome [6]: inactive
outcome [7]: inactive
outcome [8]: inactive
